TDP-43 yeast inh – TDP-43 toxicity inhibition in yeast | TDP-43 expressing yeast growth rescue, BacTiter-Glo, 24 h | Potency, µM (highest dose often 46.1 µM), without a hit: at the top dose growth rescue (activation), most hits filed as activators | actives 1.8% (n = 410,000) | AID 652104; further: potency means the concentration at half of the fitted maximal effect; % of control where 0% means no effect; nearly all actives have a fitted effect of over 50% in size
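Luminescence from BacTiter-Glo reports growth of TDP-43-expressing yeast after 24 hr at 30 deg C with compound. Cells were raffinose-pregrown to mid-log, then seeded in galactose medium at OD600=0.02.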
FUS suppressor – FUS proteinopathy suppression in yeast. S. cerevisiae FUS-expressing, growth rescue, OD600, 24 h. Potency, µM (titrated, usually from 76.6 µM), actives largely listed as activators. actives 0.24% (n = 390,000);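 further: potency means the concentration at half of the fitted maximal effect; plate controls were DMSO vehicle for no effect and reference control for full effect; nearly all actives have a fitted effect of over 55% in size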
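S. cerevisiae expressing FUS from galactose induction served as the toxicity model. Growth after 24hr at 30C, read as absorbance at 600 nm, indicates suppression of toxicity; compounds dosed at several concentrations.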
LDHA block – LDHA (human) enzyme inhibition; purified LDHA, NADH/diaphorase-resazurin fluorescence; active compounds read low; actives 0.15% (n = 480,000); activity change, % (values are at about 110 or 230 µM); in the data active means activity change below about -30%; inconclusive means mostly about -25% to -30%;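 further: plate controls were DMSO wells for no effect and wells without enzyme for full effect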
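Resorufin fluorescence (ex540/em590), read at 0 and 20 min after diaphorase/resazurin addition, reports the NADH left after a 5 min room-temperature reaction of 2 nM human LDH5 with 0.06 mM NADH and 0.2 mM pyruvate.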
IDH1 R132H inh – blocks human mutant IDH1 R132H enzyme | actives 0.093% (n = 390,000) | IDH1-R132H enzyme, NADPH consumption, diaphorase/resazurin fluorescence | O75874 | Potency, µM (highest dose often 76.6 µM), inactives show top-dose activity change, negative = inhibition, actives largely listed as inhibitors | AID 602179; further: potency means the concentration at half of the fitted maximal effect; on the % scale 0 is the no-effect control and ±100 the full control effect; nearly all actives have a fitted effect of over 65% in size
Target sequence (O75874 whole entry R132H, stated change not applied): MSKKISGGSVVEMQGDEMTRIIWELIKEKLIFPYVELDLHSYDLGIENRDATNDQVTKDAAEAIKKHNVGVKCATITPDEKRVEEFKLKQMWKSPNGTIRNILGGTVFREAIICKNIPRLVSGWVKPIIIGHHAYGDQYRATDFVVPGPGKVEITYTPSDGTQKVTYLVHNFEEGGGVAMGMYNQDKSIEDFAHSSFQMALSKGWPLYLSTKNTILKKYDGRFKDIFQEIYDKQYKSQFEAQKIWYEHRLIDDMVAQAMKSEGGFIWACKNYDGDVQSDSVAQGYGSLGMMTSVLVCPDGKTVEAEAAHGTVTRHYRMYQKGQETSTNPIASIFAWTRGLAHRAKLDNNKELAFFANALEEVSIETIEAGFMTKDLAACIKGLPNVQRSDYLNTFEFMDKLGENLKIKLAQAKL
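IDH1-R132H (0.5 ug/mL) preincubated 30 min with compound, then NADPH (0.016 mM) and alpha-KG (2 mM) added; 80 min at RT, pH 7.5. Remaining NADPH coupled via diaphorase/resazurin to fluorescence (540/590 nm); concentration-response curves normalized to no-enzyme control.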
Abeta yeast res – A-beta toxicity reversal in yeast; yeast expressing A-beta42, growth rescue, OD600, 48 h; response scale: 0% DMSO, 100% iron-clioquinol control; Potency, µM (doses to about 46.1 µM), actives largely listed as activators; actives 0.063% (n = 410,000); AID 1347071; further: potency means the concentration at half of the fitted maximal effect; nearly all actives have a fitted effect of over 55% in size
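Growth rescue measured by 600 nm absorbance after 48 h yeast culture at 30 C with compound. Values normalized between DMSO and an equimolar ferric chloride plus clioquinol control.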
aSyn rescue – rescues yeast growth from alpha-synuclein toxicity; actives 0.14% (n = 370,000); Potency, µM (series often up to 46.1 µM), without a hit: top-dose growth rescue (activation), actives largely listed as activators; Yeast expressing alpha-synuclein, growth rescue, BacTiter-Glo, 24 h; further: potency means the concentration at half of the fitted maximal effect; % of control where 0% means no effect; nearly all actives have a fitted effect of over 65% in size
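Readout is rescue of growth in alpha-synuclein-expressing yeast, so inhibitors of toxicity appear as activators. Growth after 24 hr at 30 deg C in galactose medium is quantified by luminescence.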
An asterisk follows results filed as active; i = inactive; ? = inconclusive; / = no result given; ! = a repeat was not active. Only some compounds are listed: those with a hit (about 2% of all), similar ones and a draw of the others. Unless noted, the call rests on the fitted dose curve; in most records, active means well fitted curve in the direction sought with a large enough effect; inconclusive means small, poorly fitted or top-dose-only effect, or another doubt; inactive means no such curve, though single readings can be large; an effect the other way counts as inactive or inconclusive.

SMILES	TDP-43 yeast inh	FUS suppressor	LDHA block	IDH1 R132H inh	Abeta yeast res	aSyn rescue
O=C(Nc1nnc(-c2ccc(F)cc2)o1)c1cc(Cl)sc1Cl	?	/	-7	3%	i	?
COc1cc(/C=C2/C(=O)ON=C2C)cc(Cl)c1O	6%	i	6	0%	?	-10%
COc1ccccc1NC(=O)c1cc2c(=O)n3ccccc3nc2n1Cc1ccccc1	/	/	-2	/	/	/
CCCCCC/C=N/Nc1nnc(Cc2ccccc2)c(=O)[nH]1	20µM*	i	-1	1%	i	-4%
Cc1ccc(C(=O)Nc2nc3cc(NS(=O)(=O)Cc4ccccc4)ccc3s2)cc1	/	/	-2	/	/	/
N=C(N)c1ccc(OCc2ccncc2)cc1	/	/	-3	/	/	/
O=C(C1=C(O)C(=O)N(c2ncccn2)C1c1ccc(Cl)c(Cl)c1)c1ccco1 (stereo not given)	-24%	?	-11	10%	i	-17%
COC(=O)c1ccccc1NC(=S)NC(=O)C1CC1	-6%	i	-3	0%	i	-5%
Brc1ccc(Nc2nc(-c3cccnc3)cs2)cc1	11µM*	i	-6	5%	i	-11%
COc1ccc(CN(C)[C@H]2C[C@H]3c4[nH]c5ccccc5c4CCN3C[C@H]2[C@H](C)O)cc1	24%	i	-30*	-7%	i	-2%
CCOc1ccc(CNC(=O)c2ccc(Sc3ccc(Cl)cc3)c(NC(C)=O)c2)cc1	16µM*!	?	-9	-7%	i	-1%
N#Cc1cccnc1NCc1cccnc1	/	/	9	/	/	/
CC1Cc2ccccc2N1c1ncnc2nc[nH]c12 (stereo not given)	20µM*	i	-4	16%	i	-10%
CCNC(=S)N1CCN(c2ccc([N+](=O)[O-])cc2)CC1	5%	i	0	0%	i	-3%
COc1ccc(-c2csc3nc(-c4cccnc4)nc(N4CCC(C(N)=O)CC4)c23)cc1OC	4%	?	-11	?	i	8%
CSc1ncc(C(=O)NCc2ccccc2)c(N)n1	/	/	0	/	/	/
Fc1ccccc1C1CC(c2ccco2)=Nc2ccccc2S1 (stereo not given)	22µM*	i	-1	5%	i	22%
CN1CC[n+]2cnc3ccccc3c21	19%	i	-33*	0%	i	-1%
COc1ccc(C(=O)NCC(=O)OCC(=O)c2ccccc2Br)cc1OC	8%	i	-2	-1%	i	-5%
CC(C)NC(=O)/C(C#N)=C\c1cccc(/C=C(/C#N)C(=O)NC(C)C)c1	/	/	-4	/	/	/
O=C(c1ccc2nc(N3CCOCC3)sc2c1)N1CCC(Cc2ccccc2)CC1	25µM*	?	0	1%	i	5%
Cc1ccc(S(=O)(=O)CC(=O)Nc2cc(C(C)C)no2)cc1	/	/	-1	/	/	/
CCN(CC)CCCNC(=O)C1c2ccccc2C(=O)N(C)C1c1ccc(OC)cc1 (stereo not given)	22µM*	i	1	6%	i	-4%
COc1ccc(NC(=S)N2CCC3CC2c2c(Cl)cccc23)c(OC)c1 (stereo not given)	14µM*	i	0	13%	i	2%
O=c1ccsn1Cc1ccccc1	10µM*	/	-7	-13%	i	0%
SMILES	TDP-43 yeast inh	FUS suppressor	LDHA block	IDH1 R132H inh	Abeta yeast res	aSyn rescue
COc1ccc(CCN2C(=O)c3[nH]nc(-c4ccccc4O)c3C2c2cccc(O)c2)cc1OC (stereo not given)	3%	?	5	-14%	i	4%
CCCCn1c(N)c(N(C)C(=O)Cn2c(C)nc3ccccc32)c(=O)[nH]c1=O	/	/	0	/	/	/
Cc1ccc(C(=O)O/N=C(\c2ccccc2)c2cccnc2)cc1	18µM*	i	-3	2%	i	-6%
O=c1c2ccccc2nnn1Cc1ccccc1	18µM*	i	-3	2%	i	9%
COc1ccc(-c2csc3ncnc(N4CCN(c5ccccc5O)CC4)c23)cc1	18µM*	i	-1	-4%	i	?
Nc1cccc(NS(N)(=O)=O)c1	/	/	10	/	/	/
Cc1ccsc1-c1nc(CSCC(=O)N2CCN(c3ccccc3)CC2)c(C)o1	13µM*	i	2	1%	i	16%
Cc1oc2ncnc(N3CCCCC3)c2c1C(=O)N1CCN(c2cccc(C(F)(F)F)c2)CC1	22µM*	?	5	0%	i	/
COC(=O)c1ccc(NC(=S)NCCc2cccc(C)c2)cc1	8.9µM*	i	-5	-4%	i	-7%
Cc1cccc2c(=O)n(C(=O)c3ccccc3)c(N)nc12	20µM*	i	-4	8%	i	7%
Nc1nc(Cl)cc(Nc2ccccc2Cl)n1	22%	i	2	0%	i	-13%
NC(=O)COc1cccc(C2CC(=O)Nc3nc(N4CCCCC4)sc32)c1 (stereo not given)	/	/	100	/	/	/
Cc1cccc(C(C)Nc2ccc([N+](=O)[O-])cn2)c1 (stereo not given)	18µM*	i	-2	-2%	i	0%
NS(=O)(=O)c1cc(Br)c2c(c1)S(=O)(=O)NCN2	10%	i	-37*	-4%	i	0%
C#CCOCCOCCOCCNc1nc(N2CCN(C(=O)CCCCCCCCCCNC(=O)[C@H](CO)n3cc(CCCSC)nn3)CC2)nc(N2CCN(C(=O)CCCCCCCCCCNC(=O)[C@H](CCCN=C(N)N)n3cc(C[C@@H](C)CC)nn3)CC2)n1	-8%	8.9µM*	-2	-2%	i	-32%
CCOc1ccccc1C(=O)Nc1cc2c(cc1N1CCCCC1)n(C)c(=O)n2C	32µM*	i	-8	?	i	/
Fc1ccc(CNC(=S)Nc2ccc(Nc3ccccc3)cc2)cc1	/	/	-1	/	/	/
COc1cc(OC)c(NS(=O)(=O)c2cc(C(=O)N3CCCCC3)ccc2C)cc1Cl	/	/	2	/	/	/
O=C(Cc1cccs1)NNC(=S)NC(=O)c1ccco1	?	i	4	3%	10µM*	?
COc1ccccc1NC(=O)CSc1ccc(-c2ccco2)nn1	?	i	-2	7%	i	-4%
O=C(Nc1cc([N+](=O)[O-])ccc1O)c1cccc([N+](=O)[O-])c1	-11%	i	-11	15%	i	-5%
CCOC(=O)c1sc(Nc2ccccc2)nc1C(F)(F)F	/	/	2	/	/	/
C=CCn1c(O)c(N=NC(=S)Nc2cccc(OC)c2)c2ccccc21	16µM*	i	-1	1%	?	22µM*
Cc1oc(-c2ccccc2)nc1C(=O)OCC(=O)N1CCCCC1	/	/	-1	/	/	/

High-throughput results (PubChem BioAssay)
